Source: PubChem BioAssay (EPA / NIEHS)
Inconclusive results are not listed. The source made the active and inactive calls. Rule for the calls: active = hit-call score of the fitted dose curve at least 0.9, where 1 is the maximum; inconclusive = response in the unintended direction; inactive = score below 0.9.

The molecules below were run against THRB (gene 7068) (UniProt P10828) (assay: TOX21_TRB_BLA_Antagonist_Followup_ratio: Tox21 Thyroid Hormone Receptor beta Antagonism Beta-lactamase (BLA) Follow-Up Assay, Ratio (AID 2283958)).
Sequence of THRB (gene 7068) (P10828 whole entry, looked up, the tested form may be a part): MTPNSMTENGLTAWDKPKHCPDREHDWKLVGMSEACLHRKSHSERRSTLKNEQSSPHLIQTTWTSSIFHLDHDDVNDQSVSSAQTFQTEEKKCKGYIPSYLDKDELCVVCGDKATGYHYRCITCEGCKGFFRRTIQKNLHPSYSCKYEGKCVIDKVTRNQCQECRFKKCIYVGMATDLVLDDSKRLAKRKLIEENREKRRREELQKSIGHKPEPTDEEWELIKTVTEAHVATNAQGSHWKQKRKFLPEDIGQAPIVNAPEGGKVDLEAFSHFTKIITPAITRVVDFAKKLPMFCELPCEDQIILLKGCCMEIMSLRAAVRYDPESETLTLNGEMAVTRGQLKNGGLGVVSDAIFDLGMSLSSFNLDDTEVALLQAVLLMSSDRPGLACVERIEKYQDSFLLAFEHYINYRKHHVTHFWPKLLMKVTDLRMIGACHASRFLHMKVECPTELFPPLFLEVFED
From the text: The GeneBLAzer TRb-UAS-bla HEK293T assay kit for human TRb (ThermoFisherScientific Catalog No. K1684) was used as a secondary assay for specificity (TRb-bla).This assay contained the ligand-binding domain (LBD) of the human TRb fused to the DNA-binding domain of GAL4 stably integrated in the GeneBLAzer UAS-bla HEK293Tcell line. The reporter gene, b-lactamase, is under the transcriptional control of a UAS that binds the GAL4 DNA-binding domain. A cell viability assay was run in parallel for these cells as well using the CellTiter-Glo viability assay kit.TOX21_TRB_BLA_Antagonist_Followup_ratio is an assay readout measuring reporter gene via receptor activity and designed using inducible reporter (beta lactamase induction) detected with GAL4 b-lactamase reporter gene. The signal is derived from the ratio of cleaved (ch2) to uncleaved (ch1) reporter gene substrate used as the measure of target activity.Data from the assay component TOX21_TRB_BLA_Antagonist_Followup_ratio was analyzed into 1 assay endpoint. This assay endpoint, TOX21_TRB_BLA_Antagonist_Followup_ratio, was analyzed in the positive analysis fitting direction relative to DMSO as the negative control and baseline of activity. Using a type of inducible reporter, loss-of-signal activity can be used to understand changes in the reporter gene as they relate to the gene THRB. Furthermore, this assay endpoint can be referred to as a primary readout, because this assay has produced multiple assay endpoints and this ratio serves a reporter gene function to understand target activity. To generalize the intended target to other relatable targets, this assay endpoint is annotated to the nuclear receptor intended target family, where the subfamily is non-steroidal.
Cell Media Required: Growth (90% DMEM/F-12, 10% Fetal Bovine Calf Serum, 100U/ml Penicillin, 100 ug/ml Streptomycin), Assay (10ng/mL sodium selenite, 10 ug/mL humanapo-transferrin, 10 uM ethanolamine, 10 ug/mL insulin, 500 ug/mL bovine serum albumin (BSA))Assay Protocol: TRb-bla cells were dispensed at 3,000 cells/well in 5 uL of the assay medium containing phenol red-free DMEM with 2% charcoal-stripped FBS in 1,536-well black-wall/clear-bottom plates using an FRD. After 5-h incubation at 37C/5% CO2 for cell attachment to the well bottom, 23nL of follow-up compounds dissolved in DMSO, 11 concentrations in triplicate, and the positive control (T3; agonist format) were transferred to the assay plates using a Pintool station. The assay plates were incubated at 37C/5% CO2 for 18h. One microliter LiveBLAzer FRET-B/G CCF4-AM substrate was added to each well using an FRD. After 2-h incubation at room temperature, the fluorescence intensity was measured using an Envision plate reader. Data were expressed as the ratio of 460:530nm. The cytotoxicity of the compounds was measured in the same plates by adding 4 uL of CellTiter-Glo reagent to each well and incubating the plates at room temperature for 30 min. The luminescence intensity was measured using a ViewLux plate reader.For the luciferase reporter gene assay, 5 uL/well (agonist format) and 4 uL/well (antagonist format) ONE-Glo reagent (Promega Corporation) was added using an FRD and after 30-min incubation at room temperature, the luminescence intensity was measured using a ViewLux plate reader. Data were expressed as relative fluorescence units (cell viability assay) and relative luminescence units (luciferase reporter assay).
With `CN1C(=O)[C@@H](NC(=O)c2cc3ccccc3[nH]2)N=C(c2ccccc2)c2ccccc21` the AC50 was 10.7 µM (active). With `C=CC[C@]1(O)CC[C@H]2[C@@H]3CCC4=CC(=O)CCC4=C3C=C[C@@]21C` the outcome was “inactive”. In the case of `CC[C@H]1C[C@H]2[C@@H]3CCC4=CC(=O)CC[C@@H]4[C@H]3CC[C@]2(C)[C@H]1O`, the outcome is reported as “inactive”. For `CC[C@]1(O)CC[C@H]2[C@@H]3CCC4=CCCC[C@@H]4[C@H]3CC[C@@]21C`, the AC50 was 11.6 µM (active). For `COC1=CC(=O)O[C@@H](/C=C/c2ccc3c(c2)OCO3)C1`, the outcome was “inactive”. `CC(=O)[C@H]1CC[C@H]2[C@@H]3CC[C@@H]4C[C@H](O)CC[C@]4(C)[C@H]3CC[C@]12C` was tested, and the outcome was “inactive”. For `CCN(CC)CCO[C@H]1CC[C@@]2(C)C(=CC[C@@H]3[C@@H]2CC[C@]2(C)C(=O)CC[C@@H]32)C1`, the outcome was “inactive”. With `COc1cc([C@@H]2c3cc4c(cc3[C@@H](O)[C@H]3COC(=O)[C@H]23)OCO4)cc(OC)c1O` the AC50 was 0.653 µM (active). `C[C@]12CC[C@H]3[C@@H](CCC4=C(Cl)C(=O)CC[C@@]43C)[C@@H]1CC[C@@H]2O` was tested, and the outcome was “inactive”. With `O=C1OC2(c3cc(Br)c(O)cc3Oc3c2cc(Br)c(O)[c]3[Hg])c2ccccc21` (stereo unspecified) the outcome was “inactive”. `O=C(N[C@@H]1N=C(c2ccccc2F)c2cccc3c2N(CC3)C1=O)c1cc2ccccc2[nH]1` was tested, and the outcome was “inactive”.
